Holding throughout (experiment): DAPPL (digital affinity profiling via proximity ligation, sequencing); 10 mM Tris-HCl pH 7.5, 50 mM NaCl, 1 mM DTT, 4% glycerol, room temperature, 30 min; GST-TFs on glutathione beads, 16-mer random dsDNA library, 0.1% formaldehyde crosslink after washing; high values mean tight binding
One assay has as its target T1, FEV (Homo sapiens, UniProt Q99581 1-238).
T1 sequence: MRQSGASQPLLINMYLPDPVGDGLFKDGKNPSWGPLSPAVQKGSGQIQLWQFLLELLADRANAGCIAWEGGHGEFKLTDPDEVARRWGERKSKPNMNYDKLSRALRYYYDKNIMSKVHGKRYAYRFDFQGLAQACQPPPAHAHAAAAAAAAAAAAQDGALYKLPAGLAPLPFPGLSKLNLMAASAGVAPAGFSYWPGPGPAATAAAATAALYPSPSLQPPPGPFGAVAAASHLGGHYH
The settings on record: protein: recombinant; tags: N-terminal GST; dsDNA, one strand shown. The procedure, abridged: (§1)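 Human transcription factors were made in yeast as GST fusions, captured on glutathione beads and barcoded with DNA. With a tag-only sample included, the pool was incubated with 200 nmole of a random double-stranded 16-mer DNA library in Tris/NaCl/DTT/glycerol buffer at room temperature for 30 min, then crosslinked with 0.1% formaldehyde after washing, ligated by proximity, amplified and sequenced. For binding signal, each hexamer's read frequency for a factor is divided by its frequency for the tag-only sample.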

The next assay has as its target ETV5 (Homo sapiens, UniProt P41161 1-510). The settings on record: protein: recombinant; tags: N-terminal GST; dsDNA, one strand shown. In a few lines:
as §1

The next assay addresses HSF1 (Homo sapiens, UniProt Q00613 1-529). The settings on record: protein: recombinant; tags: N-terminal GST; chain copies: 3; dsDNA, one strand shown. In a few lines:
as §1

For another assay, the target named is T2, SPIC (Homo sapiens, UniProt Q8N5J4 1-248).
T2 sequence: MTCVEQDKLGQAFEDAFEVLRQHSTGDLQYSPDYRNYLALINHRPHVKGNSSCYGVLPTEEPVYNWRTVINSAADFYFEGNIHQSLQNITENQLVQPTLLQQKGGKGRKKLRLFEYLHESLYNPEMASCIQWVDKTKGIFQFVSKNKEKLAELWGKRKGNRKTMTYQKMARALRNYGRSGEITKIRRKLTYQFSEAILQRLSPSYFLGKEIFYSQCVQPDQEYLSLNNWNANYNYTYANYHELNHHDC
The settings on record: protein: recombinant; tags: N-terminal GST; dsDNA, one strand shown. In a few lines:
as §1

A further assay deals with ELF4 (Homo sapiens, UniProt Q99607 1-663). The settings on record: protein: recombinant; tags: N-terminal GST; dsDNA, one strand shown. In a few lines: as §1
Sequence of ELF4 (Q99607 whole entry): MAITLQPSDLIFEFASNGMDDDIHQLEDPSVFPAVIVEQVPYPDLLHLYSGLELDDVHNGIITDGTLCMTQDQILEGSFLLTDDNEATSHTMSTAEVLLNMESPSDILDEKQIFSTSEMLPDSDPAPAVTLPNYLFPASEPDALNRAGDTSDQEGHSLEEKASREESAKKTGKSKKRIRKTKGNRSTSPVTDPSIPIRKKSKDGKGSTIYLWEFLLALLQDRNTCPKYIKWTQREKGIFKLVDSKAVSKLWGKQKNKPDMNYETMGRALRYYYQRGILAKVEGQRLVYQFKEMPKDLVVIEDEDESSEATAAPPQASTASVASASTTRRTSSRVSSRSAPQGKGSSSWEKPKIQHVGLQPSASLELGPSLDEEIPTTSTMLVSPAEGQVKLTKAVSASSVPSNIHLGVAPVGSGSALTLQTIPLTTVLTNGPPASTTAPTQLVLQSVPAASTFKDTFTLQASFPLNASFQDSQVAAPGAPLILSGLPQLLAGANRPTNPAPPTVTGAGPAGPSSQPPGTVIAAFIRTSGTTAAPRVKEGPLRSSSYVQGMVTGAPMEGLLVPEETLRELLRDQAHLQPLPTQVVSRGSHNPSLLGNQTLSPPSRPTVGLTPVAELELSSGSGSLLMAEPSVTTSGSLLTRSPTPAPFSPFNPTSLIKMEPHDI
For another assay, the target named is T3, ELK4 (Homo sapiens, UniProt P28324-2 1-405).
T3 sequence: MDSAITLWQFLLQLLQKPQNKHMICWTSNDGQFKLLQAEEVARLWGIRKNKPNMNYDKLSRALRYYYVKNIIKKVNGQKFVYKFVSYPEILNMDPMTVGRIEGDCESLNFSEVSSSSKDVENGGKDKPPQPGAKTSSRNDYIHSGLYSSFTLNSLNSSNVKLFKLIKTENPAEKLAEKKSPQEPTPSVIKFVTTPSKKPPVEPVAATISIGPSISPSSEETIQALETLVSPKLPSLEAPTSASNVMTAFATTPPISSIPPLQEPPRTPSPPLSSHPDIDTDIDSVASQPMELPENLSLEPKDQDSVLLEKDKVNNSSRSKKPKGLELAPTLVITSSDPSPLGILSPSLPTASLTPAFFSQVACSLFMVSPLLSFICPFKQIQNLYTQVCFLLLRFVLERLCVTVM
The settings on record: protein: recombinant; tags: N-terminal GST; dsDNA, one strand shown. In a few lines: as §1

Another assay concerns the target T4, ETV2 (Homo sapiens, UniProt O00321 1-342).
T4 sequence: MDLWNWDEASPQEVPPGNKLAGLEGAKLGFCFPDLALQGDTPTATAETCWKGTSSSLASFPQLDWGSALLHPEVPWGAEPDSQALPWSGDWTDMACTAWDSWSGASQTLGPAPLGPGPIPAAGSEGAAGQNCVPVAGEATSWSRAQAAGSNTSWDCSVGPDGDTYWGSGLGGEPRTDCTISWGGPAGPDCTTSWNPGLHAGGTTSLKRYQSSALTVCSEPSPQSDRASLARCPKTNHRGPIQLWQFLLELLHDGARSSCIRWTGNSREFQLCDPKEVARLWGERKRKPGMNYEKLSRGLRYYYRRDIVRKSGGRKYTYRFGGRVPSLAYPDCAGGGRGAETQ
The settings on record: protein: recombinant; tags: N-terminal GST; dsDNA, one strand shown. The procedure, abridged:
as §1

The target of another assay is T5, ELF3 (Homo sapiens, UniProt P78545 1-371).
T5 sequence: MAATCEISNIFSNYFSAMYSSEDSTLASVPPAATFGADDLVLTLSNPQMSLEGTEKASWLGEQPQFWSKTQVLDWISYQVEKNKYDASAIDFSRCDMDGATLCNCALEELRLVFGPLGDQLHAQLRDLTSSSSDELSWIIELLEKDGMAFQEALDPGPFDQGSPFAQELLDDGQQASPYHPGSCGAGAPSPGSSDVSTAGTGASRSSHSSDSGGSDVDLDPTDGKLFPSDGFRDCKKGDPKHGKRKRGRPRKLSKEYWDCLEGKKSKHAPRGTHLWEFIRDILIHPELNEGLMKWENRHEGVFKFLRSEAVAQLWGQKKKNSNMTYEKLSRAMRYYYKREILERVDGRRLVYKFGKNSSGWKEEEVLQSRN
The settings on record: protein: recombinant; tags: N-terminal GST; dsDNA, one strand shown. The procedure, abridged: as §1

The next assay addresses CRX (Homo sapiens, UniProt O43186 1-299). The settings on record: protein: recombinant; tags: N-terminal GST; dsDNA, one strand shown. In a few lines:
as §1

The target of another assay is ETV1 (Homo sapiens, UniProt P50549 1-477). The settings on record: protein: recombinant; tags: N-terminal GST; dsDNA, one strand shown. The procedure, abridged: as §1
Sequence of ETV1 (P50549 whole entry): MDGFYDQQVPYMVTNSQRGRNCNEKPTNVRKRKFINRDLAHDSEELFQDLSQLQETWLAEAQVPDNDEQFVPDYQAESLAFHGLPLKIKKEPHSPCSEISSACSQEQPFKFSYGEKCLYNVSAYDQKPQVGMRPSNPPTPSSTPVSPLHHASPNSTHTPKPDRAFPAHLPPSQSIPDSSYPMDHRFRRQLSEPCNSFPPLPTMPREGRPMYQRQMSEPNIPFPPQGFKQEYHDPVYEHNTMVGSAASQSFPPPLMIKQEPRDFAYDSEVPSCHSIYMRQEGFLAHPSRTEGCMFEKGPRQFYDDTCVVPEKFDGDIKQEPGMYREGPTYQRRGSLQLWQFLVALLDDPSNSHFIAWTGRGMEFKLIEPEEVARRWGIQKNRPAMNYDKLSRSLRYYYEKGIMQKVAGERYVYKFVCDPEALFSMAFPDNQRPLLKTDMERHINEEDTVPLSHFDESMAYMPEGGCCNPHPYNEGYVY
Another assay deals with T6, ERF (Homo sapiens, UniProt P50548 1-548).
T6 sequence: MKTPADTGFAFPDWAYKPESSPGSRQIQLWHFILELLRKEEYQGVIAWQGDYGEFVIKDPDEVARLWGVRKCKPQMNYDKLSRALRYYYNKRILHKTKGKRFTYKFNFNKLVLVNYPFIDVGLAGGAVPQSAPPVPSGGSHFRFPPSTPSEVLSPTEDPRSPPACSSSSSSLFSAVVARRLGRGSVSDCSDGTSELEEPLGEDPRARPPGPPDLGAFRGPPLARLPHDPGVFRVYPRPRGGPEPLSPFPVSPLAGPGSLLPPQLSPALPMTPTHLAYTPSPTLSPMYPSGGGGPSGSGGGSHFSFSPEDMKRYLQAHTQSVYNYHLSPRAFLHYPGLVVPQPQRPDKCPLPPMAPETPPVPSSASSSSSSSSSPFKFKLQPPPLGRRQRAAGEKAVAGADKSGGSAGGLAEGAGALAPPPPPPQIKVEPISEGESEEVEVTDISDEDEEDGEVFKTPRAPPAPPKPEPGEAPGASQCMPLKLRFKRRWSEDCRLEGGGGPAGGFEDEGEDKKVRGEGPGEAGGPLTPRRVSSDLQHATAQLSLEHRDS
The settings on record: protein: recombinant; tags: N-terminal GST; dsDNA, one strand shown. The procedure, abridged:
as §1

A further assay has as its target T7, ETV3L (Homo sapiens, UniProt Q6ZN32 1-361).
T7 sequence: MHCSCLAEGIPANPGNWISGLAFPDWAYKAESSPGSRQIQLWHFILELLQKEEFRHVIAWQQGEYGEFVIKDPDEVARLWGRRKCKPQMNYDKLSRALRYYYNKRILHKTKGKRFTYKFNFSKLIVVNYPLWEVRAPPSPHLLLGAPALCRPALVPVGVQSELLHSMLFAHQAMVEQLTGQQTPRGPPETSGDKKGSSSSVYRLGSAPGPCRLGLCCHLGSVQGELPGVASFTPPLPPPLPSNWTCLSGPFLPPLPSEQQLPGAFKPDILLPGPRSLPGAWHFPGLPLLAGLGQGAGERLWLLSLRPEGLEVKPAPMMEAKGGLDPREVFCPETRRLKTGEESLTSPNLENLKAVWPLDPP
The settings on record: protein: recombinant; tags: N-terminal GST; dsDNA, one strand shown. In a few lines: as §1

The next assay concerns the target T8, ETS2 (Homo sapiens, UniProt P15036 1-469).
T8 sequence: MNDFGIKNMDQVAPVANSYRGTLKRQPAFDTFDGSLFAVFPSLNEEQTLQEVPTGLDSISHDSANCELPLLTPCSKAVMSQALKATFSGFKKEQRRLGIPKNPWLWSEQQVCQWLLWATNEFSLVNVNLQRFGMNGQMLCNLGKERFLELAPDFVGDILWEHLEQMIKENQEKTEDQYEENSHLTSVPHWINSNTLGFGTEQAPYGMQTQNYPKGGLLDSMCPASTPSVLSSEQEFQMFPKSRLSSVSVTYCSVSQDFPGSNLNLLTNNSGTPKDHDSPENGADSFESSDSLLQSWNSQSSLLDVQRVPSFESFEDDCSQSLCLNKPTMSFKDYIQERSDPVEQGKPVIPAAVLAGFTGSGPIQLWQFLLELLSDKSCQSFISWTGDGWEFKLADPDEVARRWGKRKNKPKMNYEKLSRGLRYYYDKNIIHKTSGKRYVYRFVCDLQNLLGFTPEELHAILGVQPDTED
The settings on record: protein: recombinant; tags: N-terminal GST; dsDNA, one strand shown. In a few lines:
as §1

The target of a further assay is T9, SPDEF (Homo sapiens, UniProt O95238 1-335).
T9 sequence: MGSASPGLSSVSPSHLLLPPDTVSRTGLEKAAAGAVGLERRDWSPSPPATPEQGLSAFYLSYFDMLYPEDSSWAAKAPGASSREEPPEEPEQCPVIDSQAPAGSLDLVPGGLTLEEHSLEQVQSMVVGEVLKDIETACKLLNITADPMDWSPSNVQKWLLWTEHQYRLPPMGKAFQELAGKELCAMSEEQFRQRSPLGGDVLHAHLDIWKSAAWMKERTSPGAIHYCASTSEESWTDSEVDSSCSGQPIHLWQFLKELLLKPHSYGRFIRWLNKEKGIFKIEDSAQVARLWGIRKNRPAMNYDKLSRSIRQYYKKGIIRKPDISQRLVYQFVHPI
The settings on record: protein: recombinant; tags: N-terminal GST; dsDNA, one strand shown. In a few lines: as §1

The next assay deals with T10, ETV7 (Homo sapiens, UniProt Q9Y603 1-341).
T10 sequence: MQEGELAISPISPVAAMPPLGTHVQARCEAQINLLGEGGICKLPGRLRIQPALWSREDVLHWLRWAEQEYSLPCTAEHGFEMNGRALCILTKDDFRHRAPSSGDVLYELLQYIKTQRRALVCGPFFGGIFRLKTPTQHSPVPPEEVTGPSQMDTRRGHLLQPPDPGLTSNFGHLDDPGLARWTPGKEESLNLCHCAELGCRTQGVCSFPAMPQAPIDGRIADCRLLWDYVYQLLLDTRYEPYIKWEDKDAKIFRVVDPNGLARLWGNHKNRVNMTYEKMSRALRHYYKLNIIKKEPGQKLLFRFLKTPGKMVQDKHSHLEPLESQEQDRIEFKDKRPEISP
The settings on record: protein: recombinant; tags: N-terminal GST; dsDNA, one strand shown. In a few lines:
as §1

Another assay has as its target T11, ELF5 (Homo sapiens, UniProt Q9UKW6-2 1-255).
T11 sequence: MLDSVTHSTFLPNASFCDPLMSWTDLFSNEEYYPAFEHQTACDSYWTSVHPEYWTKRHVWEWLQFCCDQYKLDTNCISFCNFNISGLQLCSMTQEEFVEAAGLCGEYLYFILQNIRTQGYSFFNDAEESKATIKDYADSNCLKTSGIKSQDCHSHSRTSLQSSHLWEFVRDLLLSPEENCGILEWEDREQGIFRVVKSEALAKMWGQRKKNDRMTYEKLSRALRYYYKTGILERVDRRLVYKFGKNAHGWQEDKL
The settings on record: protein: recombinant; tags: N-terminal GST; dsDNA, one strand shown. The procedure, abridged: as §1

The target of another assay is T12, ETV3 (Homo sapiens, UniProt P41162-2 1-143).
T12 sequence: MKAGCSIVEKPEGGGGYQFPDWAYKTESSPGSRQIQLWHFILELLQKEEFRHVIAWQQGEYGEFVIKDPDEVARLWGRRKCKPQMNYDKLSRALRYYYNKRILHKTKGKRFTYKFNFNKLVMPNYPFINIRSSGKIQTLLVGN
The settings on record: protein: recombinant; tags: N-terminal GST; dsDNA, one strand shown. In a few lines: as §1

For another assay, the target named is ETV6 (Homo sapiens, UniProt P41212 1-452). The settings on record: protein: recombinant; tags: N-terminal GST; dsDNA, one strand shown. The procedure, abridged:
as §1

Sequence of ETV5 (P41161 whole entry): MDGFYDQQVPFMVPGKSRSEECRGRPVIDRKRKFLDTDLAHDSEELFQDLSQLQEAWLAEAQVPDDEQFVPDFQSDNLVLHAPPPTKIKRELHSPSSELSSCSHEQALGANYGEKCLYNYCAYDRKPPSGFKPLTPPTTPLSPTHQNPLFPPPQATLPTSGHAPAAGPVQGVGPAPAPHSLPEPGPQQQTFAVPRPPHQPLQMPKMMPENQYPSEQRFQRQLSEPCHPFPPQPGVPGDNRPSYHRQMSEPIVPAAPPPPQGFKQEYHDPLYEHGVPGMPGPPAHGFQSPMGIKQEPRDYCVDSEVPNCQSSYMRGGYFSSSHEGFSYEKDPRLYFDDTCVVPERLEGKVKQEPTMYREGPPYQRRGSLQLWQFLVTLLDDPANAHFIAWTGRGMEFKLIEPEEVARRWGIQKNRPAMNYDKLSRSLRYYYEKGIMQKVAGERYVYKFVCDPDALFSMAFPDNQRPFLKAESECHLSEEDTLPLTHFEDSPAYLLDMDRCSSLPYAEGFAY
Sequence of HSF1 (Q00613 whole entry): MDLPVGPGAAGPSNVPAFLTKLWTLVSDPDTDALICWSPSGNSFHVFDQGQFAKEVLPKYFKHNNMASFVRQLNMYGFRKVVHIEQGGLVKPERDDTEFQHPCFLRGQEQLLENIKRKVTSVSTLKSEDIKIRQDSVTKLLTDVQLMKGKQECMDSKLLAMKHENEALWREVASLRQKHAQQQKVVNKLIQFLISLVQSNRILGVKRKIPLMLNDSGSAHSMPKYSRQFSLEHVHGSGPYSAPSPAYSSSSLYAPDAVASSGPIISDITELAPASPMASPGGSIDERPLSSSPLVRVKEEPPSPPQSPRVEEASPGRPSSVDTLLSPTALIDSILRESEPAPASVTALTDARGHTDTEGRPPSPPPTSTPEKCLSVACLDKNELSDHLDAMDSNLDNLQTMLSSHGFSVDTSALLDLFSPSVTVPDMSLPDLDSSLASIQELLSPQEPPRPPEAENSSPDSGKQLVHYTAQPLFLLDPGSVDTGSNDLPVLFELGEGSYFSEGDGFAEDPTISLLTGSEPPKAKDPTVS
Sequence of ETV6 (P41212 whole entry): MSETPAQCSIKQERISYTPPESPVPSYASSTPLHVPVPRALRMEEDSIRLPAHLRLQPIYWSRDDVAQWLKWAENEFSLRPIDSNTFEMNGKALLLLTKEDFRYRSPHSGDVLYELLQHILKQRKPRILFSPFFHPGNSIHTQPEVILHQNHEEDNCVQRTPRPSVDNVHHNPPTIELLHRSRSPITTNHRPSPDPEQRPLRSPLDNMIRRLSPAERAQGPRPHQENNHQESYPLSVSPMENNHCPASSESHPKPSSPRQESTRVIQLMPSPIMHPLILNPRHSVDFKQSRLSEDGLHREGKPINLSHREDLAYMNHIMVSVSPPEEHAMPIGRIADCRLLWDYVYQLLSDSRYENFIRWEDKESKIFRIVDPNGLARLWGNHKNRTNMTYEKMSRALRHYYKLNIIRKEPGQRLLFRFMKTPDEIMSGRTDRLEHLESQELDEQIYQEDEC
Sequence of CRX (O43186 whole entry): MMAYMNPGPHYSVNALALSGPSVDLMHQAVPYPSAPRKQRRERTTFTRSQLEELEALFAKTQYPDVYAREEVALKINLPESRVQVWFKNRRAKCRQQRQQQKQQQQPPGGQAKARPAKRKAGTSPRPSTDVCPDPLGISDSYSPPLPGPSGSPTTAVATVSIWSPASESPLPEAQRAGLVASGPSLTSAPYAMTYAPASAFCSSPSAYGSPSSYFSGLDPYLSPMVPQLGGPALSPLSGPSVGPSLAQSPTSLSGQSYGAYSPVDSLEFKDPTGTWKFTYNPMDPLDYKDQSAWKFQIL

With ATGAAA, the binding signal with FEV was 1.13 fold enrichment (6-mer frequency, TF over GST control); with ETV5, 1.12 fold enrichment (6-mer frequency, TF over GST control); with HSF1, 1.16 fold enrichment (6-mer frequency, TF over GST control); with SPIC, 1.24 fold enrichment (6-mer frequency, TF over GST control); in the assay with ELF4, 1.2 fold enrichment (6-mer frequency, TF over GST control); in the assay with ELK4, 1.21 fold enrichment (6-mer frequency, TF over GST control). The binding signal with ETV2 was 1.15 fold enrichment (6-mer frequency, TF over GST control); with ELF3 it was 1.19 fold enrichment (6-mer frequency, TF over GST control); in the assay with CRX it was 1.08 fold enrichment (6-mer frequency, TF over GST control); in the assay with ETV1, 1.2 fold enrichment (6-mer frequency, TF over GST control); with ERF, 1.21 fold enrichment (6-mer frequency, TF over GST control); with ETV3L, 1.16 fold enrichment (6-mer frequency, TF over GST control). Besides, the binding signal is 1.15 fold enrichment (6-mer frequency, TF over GST control) in the assay with ETS2; 1.06 fold enrichment (6-mer frequency, TF over GST control) with SPDEF; 1.07 fold enrichment (6-mer frequency, TF over GST control) with ETV7; 1.13 fold enrichment (6-mer frequency, TF over GST control) with ELF5; 1.1 fold enrichment (6-mer frequency, TF over GST control) in the assay with ETV3; 1.1 fold enrichment (6-mer frequency, TF over GST control) in the assay with ETV6.

The values above are taken from PMC7862700, “An all-to-all approach to the identification of sequence-specific readers for epigenetic DNA modifications on cytosine”.
